From PubChem BioAssay
Sa growth inh = inhibitors of Staphylococcus aureus growth at 42 °C. relative growth, % (no concentration beside the values). actives 0.53% (n = 170,000). AID 720641. S. aureus RN4220 growth, OD600, 20 h; active compounds read low;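 active = relative growth at most 50% at the other temperature and 20+ points below 30 °C, or under 10% at both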
Sa helicase inh = blocks Staphylococcus aureus DNA helicase; purified S. aureus helicase, fluorescence unwinding assay; AID 485395; actives 0.05% (n = 120,000); inhibition, % (test concentration not listed); in the data active = inhibition above about 25%, passing the limit was not always enough;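 also: 0% = mean of negative control wells and 100% = mean of positive control wells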
An asterisk follows results filed as active; / = not tested or not shown. The entries come from a sample that favours hits as a whole.

SMILES | Sa growth inh | Sa helicase inh
O=C(O)CSc1nnc(NC2CCCCC2)s1 | 77.3 | 5.0
CC1(C)[C@H](C(=O)O)N2C(=O)C[C@H]2S1(=O)=O | 86.8 | /
CCN(CC)c1ccc(C(=O)NN=C2C3CC4CC(C3)CC2C4)cc1 | 78.5 | 2.0
Cc1ccc(O)c(C2(O)C(=O)c3ccccc3C2=O)c1 | 79.7 | -2.0
CCCCCOc1ccc(C(=O)CCN2CCOCC2)cc1 | 12.7* | 8.0
O=C(NCC1CCCO1)c1ccc(N2CCCCS2(=O)=O)cc1 (stereo not given) | 91.6 | -6.0
Cc1ccc(Cl)cc1NC(=O)CC(O)(C(F)(F)F)C(F)(F)F | -0.8* | 5.0
C[N+]1(CC(O)C[N+]2(C)CCCCC2)CCCCC1 | 67.6 | 5.0
C(=N\n1cnnc1)/c1ccc(N(c2ccccc2)c2ccccc2)cc1 | 1.4* | 13.0
O=C(NCCc1ccc(Cl)cc1)c1ccc(CS(=O)Cc2cccc(Cl)c2)o1 (stereo not given) | 7.4* | /
CN(C1CCCCC1)S(=O)(=O)c1ccccc1C#N | / | -6.0
O=C(N[C@H](CO)[C@H](O)c1ccc([N+](=O)[O-])cc1)C(Cl)Cl | -0.1* | /
CCc1nnc(NC(=O)c2nc(S(=O)(=O)Cc3cccc(C)c3)ncc2Cl)s1 | 11.4 | /
CN1/C(=C\C(=O)CN2C(=O)NC3(CCCCC3)C2=O)C(C)(C)c2ccccc21 | 88.9 | -2.0
Oc1cc2c(cc1C(c1ccc(C(F)(F)F)cc1)N1CCOCC1)OCO2 (stereo not given) | -0.3 | /
CCOC(=O)c1c(-c2ccccc2)oc2ccc(OC)cc12 | / | -13.0
COc1ccc(O)c(C(=O)c2cnn(C(=O)CN3CCCC3=O)c2)c1 | 97.1 | 8.0
CCC(C)NC(=O)C1CCCN(c2nc(-c3ccc(OC)cc3)no2)C1 (stereo not given) | 93.4 | 3.0
N#C[C@@H]1C[C@@](C#N)(C(=O)c2ccccc2)[C@H]2C=Cc3ccccc3N12 | 5.3* | -2.0
N#Cc1c(Cl)nc(Cl)c(Cl)c1Cl | 66.1 | -3.0
Cc1ccc(C(=O)c2cnc3cc4c(cc3c2N2CCCC2)OCO4)cc1C | 108.6 | -9.0
Cc1nn(C(=O)c2ccc(C(C)(C)C)cc2)c(N)c1-c1ccccc1 | 93.2 | 3.0
CCCC(=O)Nc1sc2c(c1C(N)=O)CCC2 | 98.8 | -3.0
Fc1ccc(Nc2nc3nonc3nc2Nc2cccc(C(F)(F)F)c2)cc1 | -1.0* | /
COc1cc2nc(N3CCN(c4cc(C)ccc4C)CC3)nc(N)c2cc1OC | -0.7* | -12.0
SMILES | Sa growth inh | Sa helicase inh
Cc1ccc(-c2ccc(CCC(=O)O)o2)cc1 | -1.4* | 14.0
COC(=O)c1ccc(-c2nc(NC(C)=O)c3c(=O)oc4ccccc4c3n2)cc1 | 95.1 | 7.0
COc1ccc(-c2nsc(NC(=O)C(C)Oc3ccc(Cl)c(C)c3)n2)cc1 (stereo not given) | 83.5 | /
Cc1cccc(NC(=O)c2ccc3c(c2)CCCC3)n1 | / | 3.0
COc1cc(C2CSc3nc4sc5c(c4c(=O)n32)CCCC5)cc(Cl)c1O (stereo not given) | 81.9 | -15.0
C=CCN1C(=O)S/C(=C/c2ccc(OC)c(OCC)c2)C1=O | 107.6 | 3.0
O=C1CSCC(=O)N1c1ccc(Cl)cc1 | 99.9 | -3.0
Cc1ccc(Sc2c(C(=O)NCc3ccco3)[nH]c3ccccc23)cc1 | 128.8 | 7.0
O=C(CSc1nc(-c2ccccc2F)nc2cc(=O)[nH]n12)Nc1cccc(C(F)(F)F)c1 | 2.8* | /
O=C(Nc1cccc(C(F)(F)F)c1)Nc1ccc2snnc2c1 | 9.9* | /
CO/N=C(/C(=O)N[C@@H]1C(=O)N2C(C(=O)O)=C(COC(C)=O)CS[C@H]12)c1csc(N)n1 | 1.1* | /
Oc1c(Cl)cc(Cl)cc1Sc1cc(Cl)cc(Cl)c1O | -0.6* | /
O=C(Nc1c(-c2ccc(F)cc2)nc2ccccn12)c1ccccc1 | 191.1 | 9.0
COc1cc(C2c3c(-c4cc(C)ccc4O)n[nH]c3C(=O)N2Cc2ccco2)cc(OC)c1OC (stereo not given) | 107.2 | /
N#Cc1c(N)[nH]c(=S)c(C(N)=O)c1-c1cccc(Br)c1 | 0.3* | 16.0
CCn1c(O)c(C2=c3cc(Cl)ccc3=NC2=O)c2ccccc21 | 92.8 | -13.0
C/C=C\C1=C(C(=O)O)N2C(=O)C(NC(=O)C(N)c3ccc(O)cc3)C2SC1 (stereo not given) | 1.2* | /
CO/N=C(/C(=O)NC1C(=O)N2C(C(=O)O)=C(COC(N)=O)CSC12)c1ccco1 (stereo not given) | -1.0* | /
C=CCn1c(O)c(C2=c3cc(Br)ccc3=NC2=O)c2ccccc21 | 1.4* | 3.0
Cc1cc(C)c2ccc(NN)nc2c1O | 29.7 | 0.0
Cc1ccc(C)c(C(=O)N2CCC(c3nc4c(nnn4Cc4ccccc4)c(=O)[nH]3)CC2)c1 | 3.7* | /
Cc1ccc(S(=O)(=O)C(=O)Nc2cccc3nsnc23)cc1 | 124.5 | -4.0
CCCCN1COc2c(cc(Cl)c3cccnc23)C1 | 1.0* | 8.0
CCN1CCCC1CNCC(=O)Nc1ccc(C)c(Br)c1 (stereo not given) | 97.9 | 0.0
C(=Nc1cccnc1)c1c[nH]c2ccccc12 | 8.3* | -12.0
SMILES | Sa growth inh | Sa helicase inh
C=CCn1c(O)c(N=O)c2ccccc21 | 76.5 | 6.0
Cc1ccc(C)c(-c2nnc(NC(=O)c3cccc(S(C)(=O)=O)c3)o2)c1 | 5.5* | 12.0
Cc1nc2c(-c3ccccc3)c(C)[nH]n2c(=O)c1Cc1ccc(Br)cc1 | 0.1* | /
Cc1ccc2oc(=O)c3cc(C(=O)NCCN4CCCCC4C)sc3c2c1 (stereo not given) | 104.4 | 46.0*
O=C(On1c(-c2ccccc2)cc2ccccc21)c1ccco1 | 104.1 | 5.0
Cc1cc(NC(=O)c2cc(=O)c3ccccc3o2)no1 | / | 13.0
Ic1ccc(OCCCCn2ccnc2)cc1 | 1.3* | 10.0
COC(=O)c1ccccc1-c1ccc(/C=C(\C#N)C(=O)NCc2ccco2)o1 | 90.3 | 7.0
CC(=O)Nc1ccc(F)cc1NC=C(C#N)C#N | 85.3 | -9.0
CC(=C\c1ccccc1)/C=C1/SC(=S)N(C2CCCCC2)C1=O | 99.2 | 8.0
O=C(NCC1CCCO1)c1ccc(CSc2ncn[nH]2)cc1 (stereo not given) | 65.6 | -10.0
Cc1cccc(NC(=O)c2c(NC(=O)C(F)(F)F)sc3c2CCCCC3)c1 | 34.8 | /
O=C(COc1cccc2ccccc12)Nc1ccc(CN2CCOCC2)cc1 | 102.9 | 8.0
C=CCN(CC(=O)N1CCN(c2ccccc2)CC1)S(=O)(=O)c1ccccc1C(F)(F)F | 94.5 | 0.0
Cc1cccc(Cc2c(C)nc3c(-c4ccccc4)c(C)[nH]n3c2=O)c1 | 14.9 | /
Cc1ccc(C(=O)COc2ccccc2O)cc1 | 99.4 | -10.0
Cc1ccc(NC(=O)c2nc(S(=O)(=O)Cc3ccc(F)cc3)ncc2Cl)cc1C | 101.3 | /
COc1ccc(-n2ccnc2SCC(=O)NCc2ccccc2)cc1 | / | 3.0
CCCn1c(N)c(C(=O)COC(=O)c2cccc(NC(=O)OC(C)(C)C)c2)c(=O)[nH]c1=O | 93.9 | -1.0
Cc1ccc(-c2nnn(CC(=O)N(Cc3ccccc3)C(C(=O)NC3CCCC3)c3ccco3)n2)cc1 (stereo not given) | 113.8 | 3.0
COc1ccc(N2CC(NC(=O)Cc3cccs3)CC2=O)cc1 (stereo not given) | 108.9 | /
CC(=O)N1CCN(c2ccc(OCC3CO[C@](Cn4ccnc4)(c4ccc(Cl)cc4Cl)O3)cc2)CC1 (stereo not given in full) | 2.6* | /
O=C(CSc1ccc(S(=O)(=O)N2CCN(Cc3ccccc3)CC2)cn1)NC(=O)NC1CCCC1 | 99.7 | 4.0
CCC1(C)Cc2ccccc2-c2nc3n(c(=O)c21)CC(O)CS3 (stereo not given) | 92.6 | 14.0
Cc1nc2ccccc2c2oc(C(=O)NCCN(C)C3CCCCC3)cc12 | 118.5 | 11.0
